PLC-gamma1 inh: PLC-gamma1 (human) inhibition, primary screen | P19174 | purified PLC-gamma1, fluorogenic substrate, fluorescence | inhibition, % at 12.2 µM | hit rate 0.84% among 370,000 | AID 720700; in the data active = inhibition above about 9.5%
MsrA inhibitor: inhibitors of bovine MsrA; purified bovine MsrA, absorbance read-out; AID 651718; inhibition, % at 15.5 µM; hit rate 0.75% among 360,000
PLC-beta3 inh: inhibitors of human phospholipase C beta3; Q01970; Purified PLC-beta3, fluorogenic substrate, fluorescence; inhibition, % at 12.2 µM; hit rate 0.18% among 370,000; AID 720704; in the data active = inhibition above about 11%
MsrA act: activators of bovine methionine sulfoxide reductase A | hit rate 0.3% among 360,000 | purified bovine MsrA, absorbance read-out | AID 602163 | activation, % at 10.6 µM; in the data active = activation above about 7.5%
MsrA inh confirm: bovine MsrA inhibition, confirmed; hit rate 41% among 2,300; inhibition, % at 15.5 µM; AID 651822; shares compounds with MsrA inhibitor; purified bovine MsrA, absorbance read-out;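 also: coupled to thioredoxin reductase with NADPH and selenocystamine and DMSO as substrate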
Of the large screens only hits and unclear results are named; the others gave an inactive call (follow-up assays come after a bar, where shown). Shown are actives, neighbours in structure and some others; about 1.9% of the full set was active somewhere. Rule as the data show it, unless noted: active = inhibition above about 4.5%; inactive = the rest.

CCCCS(=O)(=O)N1CCCc2nc(-c3ccc(Br)cc3)ccc21	none (no result: MsrA act)
O=C1c2cccnc2C(=O)N1Cc1ccccc1	none
N#C/C(=N\O)c1nc2ccccc2s1	MsrA inhibitor 4.7 | MsrA inh confirm inactive
O=C(NCc1ccco1)/C(=C\C=C\c1ccccc1)NC(=O)c1ccccc1Br	MsrA inhibitor 5.0 | MsrA inh confirm inactive
CSc1ccc(/C=C/C(=O)OCC(=O)NC2CC2)cc1	MsrA inhibitor 5.0 | MsrA inh confirm inactive
Cc1ccc(/C=N/N2CCN(Cc3ccc(C)cc3)CC2)cc1	none
N#CC(/C(=N/S(=O)(=O)c1cccs1)c1ccccc1)c1nc2ccccc2[nH]1 (stereo unspecified)	MsrA inhibitor 5.0 | MsrA inh confirm 5.8
CCc1c(Cc2ccccc2)ncn1CCc1ccccc1OC	none (no result: MsrA act)
COc1cc(/C=N/NC(N)=O)cc([N+](=O)[O-])c1O	MsrA inhibitor 4.7 | MsrA inh confirm inactive
C/C(=C\c1cccc(Br)c1)C(=O)c1c(C)cc(C)[nH]c1=O	none
COc1ccc(/C=N/NC(=O)Cc2ccc(Cl)cc2)cc1OC	none
O=C(Cn1ccc(C(F)(F)F)n1)N/N=C/c1ccc(N2CCOCC2)cc1	MsrA inhibitor 5.2 | MsrA inh confirm inactive
COc1cc(C)nc(N(Cc2ccccc2)S(=O)(=O)c2ccccc2)n1	MsrA inhibitor 5.6 | MsrA inh confirm inactive
CC1=CC(=C(C#N)C#N)C=C(C)N1CCN1CCN(C(=O)Nc2cccc(Cl)c2)CC1	MsrA inhibitor 5.0 | MsrA inh confirm 4.6
C=CCn1c(-c2csc(-c3ccccc3)n2)n[nH]c1=S	MsrA inhibitor 5.4 | MsrA inh confirm inactive
Nc1ccc(-c2nc3ccccc3s2)cn1	MsrA inhibitor 5.3 | MsrA inh confirm inactive
O=C(Nc1nc2c(s1)CCCC2=O)c1cnccn1	MsrA inhibitor 4.7 | MsrA inh confirm inactive
O=C1c2cccc(Cl)c2C(=O)c2c1cccc2N1CCCC1	MsrA inhibitor 9.4 | MsrA inh confirm inactive
O=C(NCc1ccco1)/C(=C/C=C/c1ccccc1)NC(=O)c1ccco1	MsrA inhibitor 4.9 | MsrA inh confirm inactive
CC(C)c1nnc(NC(=O)CCC(=O)NC2CCCCCC2)s1	none
COc1ccc(/C=C/C(=O)c2c(O)ccc3c(C)cc(=O)oc23)cc1	MsrA inhibitor 5.4 | MsrA inh confirm 5.1
O=C(C(=O)N1CCC(CNS(=O)(=O)c2ccc(OC(F)(F)F)cc2)CC1)c1cc2ccccc2o1	none (no result: MsrA act)
O=C(C(=O)N1CCC(CNS(=O)(=O)c2cc(C(F)(F)F)cc(C(F)(F)F)c2)CC1)c1cccs1	none (no result: MsrA act)
CN(C)NC1=CC(=[N+]2CCCC2)CC(C)(C)C1	none
O=[N+]([O-])c1ccc(Nc2ccccn2)c([N+](=O)[O-])c1	MsrA inhibitor 5.3 | MsrA inh confirm inactive
Oc1ccc(/C=N/NC(=S)Nc2cccnc2)cc1	MsrA inhibitor 7.9 | MsrA inh confirm 6.2
O=C(O)c1ccc(NC2=C(n3nnc4ccccc43)C(=O)c3ccccc3C2=O)cc1	MsrA inhibitor 58 | MsrA inh confirm 53
COC(=O)C1=C(C)N(Cc2ccc(C(F)(F)F)cc2)C(=NCc2cc(OC)c(OC)c(OC)c2)NC1c1cccc(Cl)c1 (stereo unspecified)	none (no result: MsrA act)
CSc1ccc(CN2CCCC(CO)(Cc3ccccc3)C2)cc1 (stereo unspecified)	none
Cc1cc(=O)oc2c(O)c(O)ccc12	none
Oc1ccc(/C=N/Nc2ccc(C(F)(F)F)cn2)c(O)c1	none
CC(=O)N1CCSc2ccc(S(=O)(=O)NCCc3ccc(C)cc3)cc21	none
CCCCN(C)C(=O)C1CCN(S(=O)(=O)c2ccc3[nH]c(=O)oc3c2)CC1	none (no result: MsrA inhibitor, MsrA act)
CC(NS(C)(=O)=O)C(c1cccs1)N1CCN(c2ccc(F)cc2)CC1 (stereo unspecified)	none
CCN(CC)c1ccc(/C=N/NC(=O)CNC(=O)/C=C/c2ccco2)cc1	MsrA inhibitor 6.3 | MsrA inh confirm 8.0
Cc1ccc(S(=O)(=O)N2CCCc3nc(-c4ccccc4)ccc32)cc1	none (no result: MsrA act)
Cc1cc(C)nc(Nc2ncc(O)n2-c2ccc(C)c(C)c2)n1	MsrA inhibitor 8.0 | MsrA inh confirm 6.6
CCNc1nc(NCC)nc(N/N=C/c2ccc(N(C)C)cc2)n1	MsrA inhibitor 6.5 | MsrA inh confirm 4.9
O=C(NCCS(=O)(=O)N1CCN(c2cccc(Cl)c2)CC1)c1cc(=O)c2ccccc2o1	none
Oc1ccc(/C=N/Nc2ccc(C(F)(F)F)cn2)cc1	MsrA inhibitor 5.5 | MsrA inh confirm inactive
Cc1cc(NC(=O)c2ccc3c(c2)OCO3)ccc1NC(=O)c1ccco1	none
CCC(NC(=O)Cc1c(C)c2cc3c(cc2oc1=O)OC(C)(C)CC3)C(=O)O (stereo unspecified)	MsrA inhibitor 5.2 | MsrA inh confirm inactive
OCCNc1nc2nonc2nc1NCCO	none
COc1cc(/C=N/N=C2/NC(=O)C(CC(=O)O)S2)ccc1OCc1ccc(Cl)cc1 (stereo unspecified)	MsrA inhibitor 5.3 | MsrA inh confirm 6.0
Cc1ccc(-c2[nH]nc(N)c2N=Nc2cccc(Cl)c2C)cc1	none
O=c1c(Cl)c(N2CCOCC2)cnn1-c1nc2ccccc2[nH]1	MsrA inhibitor 4.8 | MsrA inh confirm inactive
CCC(C)Cn1cnc2c(Sc3c([N+](=O)[O-])ncn3C)nc(N)nc21 (stereo unspecified)	MsrA inhibitor 4.9 | MsrA inh confirm 4.9
CN(C)/C=N/c1ncc(C(=O)c2ccc(-c3ccccc3)cc2)s1	none
COc1ccc2nc(NC(=S)N(C)C)sc2c1	PLC-gamma1 inh 15, MsrA inhibitor 6.3 | MsrA inh confirm inactive
C/C(=N\Nc1ccc(S(N)(=O)=O)cc1[N+](=O)[O-])c1ccco1	MsrA inhibitor 9.2 | MsrA inh confirm 5.4
COc1ccc(/C=C/C(=O)Nc2ccc(C(N)=O)cc2)cc1OC	MsrA inhibitor 5.0 | MsrA inh confirm 5.0
CCOC(=O)c1sc(C)c2c(=O)n(CC)nnc12	MsrA inhibitor 5.7 | MsrA inh confirm inactive
COc1ccccc1Cc1c(C2CCCCC2)nc2c3ccccc3ccn12	none
COc1ccc(-c2nn(-c3ccccc3)cc2/C=N/n2cnnc2)cc1OC	none
O=C(CS(=O)c1cccc(C(F)(F)F)c1)Nc1ccccc1Cl (stereo unspecified)	none
CC1(C)CC(N2CCCCC2)=CC(=[N+]2CCCCC2)C1	MsrA inhibitor 10 | MsrA inh confirm 8.1
O=C(/C=C/c1ccco1)NCC(=O)N/N=C/c1ccccc1[N+](=O)[O-]	none
C/C(=C\c1ccc(C)o1)C(=O)c1c(C)cc(C)[nH]c1=O	MsrA inhibitor 7.3 | MsrA inh confirm inactive
NC(=O)N\N=C/C=C/C=C/c1ccc(F)cc1	MsrA inhibitor 5.2 | MsrA inh confirm inactive
C/C(=C\c1ccc2c(c1)OCO2)C(=O)c1c(C)cc(C)[nH]c1=O	MsrA inhibitor 5.5 | MsrA inh confirm inactive
O=c1c2ccccc2nnn1CSc1ccccc1F	none
CC1=CC(=C(C#N)C#N)C=C(C)N1CCN1CCNCC1	MsrA inhibitor 6.5 | MsrA inh confirm 7.9
CN(C)c1ccc(NC2=C(Cl)C(=O)c3ccccc3C2=O)cc1	MsrA inhibitor 8.2 | MsrA inh confirm inactive
O=C(COc1ccccc1C(=O)NCc1ccccc1)Nc1ccc(I)cc1	none (no result: MsrA inhibitor, MsrA act)

From PubChem BioAssay
